Results on 24 compounds are retold here after PubChem BioAssay (NCATS).

Assay [1] has as its target Rap guanine nucleotide exchange factor 3 (Homo sapiens) (UniProt O95398). Nature of the assay: Confirmatory qHTS for antagonist of cAMP-regulated guanine nucleotide exchange factor 3 (EPAC1) (AID 1645880). Note: nearly all actives have a fitted effect of over 55% in size. Note: potency is the fitted concentration of half-maximal effect. Summed up: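 Nucleotide exchange uses 100 nM EPAC1, 250 nM RAP1B-BODIPY-GDP and 50 uM GDP, with compounds in a concentration-titration series. After 5 min at room temperature, fluorescence (480 nm ex/540 nm em) is read every 5 min for 30 min. Data are normalized to control ATA and DMSO.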

For assay [2] the target is unchanged. Nature of the assay: Confirmatory qHTS for agonist of cAMP-regulated guanine nucleotide exchange factor 3 (EPAC1) (AID 1645881).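 For activation: EPAC1 catalysed release of BODIPY-GDP from Rap1B seen as fluorescence loss; 100% = effect of cAMP agonist control.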 Note: nearly all actives have a fitted effect of over 75% in size. Note: potency is the fitted concentration of half-maximal effect.
Assay [3] concerns the target Rap guanine nucleotide exchange factor 4 (Homo sapiens) (UniProt Q8WZA2). In words: Confirmatory qHTS for agonist of cAMP-regulated guanine nucleotide exchange factor 4 (EPAC2) (AID 1645884). For activation: % is set by controls: 0 for no effect and ±100 for the full control effect.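 Note: nucleotide exchange releases bodipy-GDP from Rap1 and this lowers its fluorescence; nearly all actives have a fitted effect of over 65% in size.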 Note: potency is the fitted concentration of half-maximal effect.
Assay [4] has the same target. In words: Confirmatory qHTS for antagonist of cAMP-regulated guanine nucleotide exchange factor 4 (EPAC2) (AID 1645885). For activity change, negative = inhibition: % is set by controls: 0 for no effect and ±100 for the full control effect. Note: nearly all actives have a fitted effect of over 25% in size. Note: potency is the fitted concentration of half-maximal effect.
Assay [5] concerns the target Rap guanine nucleotide exchange factor 3 (Homo sapiens) (UniProt O95398). Nature of the assay: Counterscreen qHTS for antagonist of cAMP-regulated guanine nucleotide exchange factor 3 (EPAC1) (AID 1645888).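 Note: fluorescence loss as bound BODIPY-GDP is released from Rap1B; % of control where 0% means no effect.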 The essentials:
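Rap1B–BODIPY-GDP (250 nM) with 50 uM GDP; compounds pin-transferred to 9.74 nM–152 uM final (activator) or from 7.32 nM upwards (inhibitor). Fluorescence Ex/Em 480/540 nm read at 5 and 30 min, then after adding cAMP or buffer, at room temperature.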

Records with an inconclusive call do not appear. A number with no mark means an inactive call. Calls of active or inactive are those of the source. Calls come from the whole dose curve; as a rule, active = well fitted curve in the direction sought with a large enough effect; inconclusive = small, poorly fitted or top-dose-only effect, or another doubt; inactive = no such curve, though single readings can be large; an effect the other way counts as inactive or inconclusive.

Chain of Rap guanine nucleotide exchange factor 4 (Homo sapiens) (Q8WZA2 whole entry, looked up): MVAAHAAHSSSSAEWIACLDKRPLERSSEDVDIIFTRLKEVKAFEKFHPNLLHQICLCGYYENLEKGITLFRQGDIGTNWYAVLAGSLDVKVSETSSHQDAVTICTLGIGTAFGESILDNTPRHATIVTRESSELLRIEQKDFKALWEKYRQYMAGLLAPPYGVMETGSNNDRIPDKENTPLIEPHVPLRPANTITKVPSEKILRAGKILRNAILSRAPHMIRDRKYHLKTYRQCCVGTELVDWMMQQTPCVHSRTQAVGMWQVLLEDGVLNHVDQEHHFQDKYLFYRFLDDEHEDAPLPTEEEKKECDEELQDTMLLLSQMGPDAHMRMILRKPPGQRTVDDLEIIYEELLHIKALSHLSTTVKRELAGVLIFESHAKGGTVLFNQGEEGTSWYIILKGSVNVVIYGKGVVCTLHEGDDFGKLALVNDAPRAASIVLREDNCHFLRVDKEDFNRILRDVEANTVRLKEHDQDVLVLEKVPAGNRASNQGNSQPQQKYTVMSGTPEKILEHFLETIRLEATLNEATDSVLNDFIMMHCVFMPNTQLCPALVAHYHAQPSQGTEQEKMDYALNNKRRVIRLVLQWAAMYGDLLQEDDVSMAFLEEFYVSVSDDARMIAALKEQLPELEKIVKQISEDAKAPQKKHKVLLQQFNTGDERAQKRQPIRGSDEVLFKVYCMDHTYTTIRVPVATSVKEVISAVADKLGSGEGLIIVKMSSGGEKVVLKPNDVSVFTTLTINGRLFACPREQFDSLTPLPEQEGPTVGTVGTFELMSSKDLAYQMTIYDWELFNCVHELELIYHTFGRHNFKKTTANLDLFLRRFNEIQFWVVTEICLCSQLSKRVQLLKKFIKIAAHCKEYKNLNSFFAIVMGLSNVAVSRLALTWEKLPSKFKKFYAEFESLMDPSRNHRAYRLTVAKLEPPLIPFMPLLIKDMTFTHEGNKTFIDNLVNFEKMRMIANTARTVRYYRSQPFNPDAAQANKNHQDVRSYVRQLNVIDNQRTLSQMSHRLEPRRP
Chain of Rap guanine nucleotide exchange factor 3 (Homo sapiens) (O95398 whole entry, looked up): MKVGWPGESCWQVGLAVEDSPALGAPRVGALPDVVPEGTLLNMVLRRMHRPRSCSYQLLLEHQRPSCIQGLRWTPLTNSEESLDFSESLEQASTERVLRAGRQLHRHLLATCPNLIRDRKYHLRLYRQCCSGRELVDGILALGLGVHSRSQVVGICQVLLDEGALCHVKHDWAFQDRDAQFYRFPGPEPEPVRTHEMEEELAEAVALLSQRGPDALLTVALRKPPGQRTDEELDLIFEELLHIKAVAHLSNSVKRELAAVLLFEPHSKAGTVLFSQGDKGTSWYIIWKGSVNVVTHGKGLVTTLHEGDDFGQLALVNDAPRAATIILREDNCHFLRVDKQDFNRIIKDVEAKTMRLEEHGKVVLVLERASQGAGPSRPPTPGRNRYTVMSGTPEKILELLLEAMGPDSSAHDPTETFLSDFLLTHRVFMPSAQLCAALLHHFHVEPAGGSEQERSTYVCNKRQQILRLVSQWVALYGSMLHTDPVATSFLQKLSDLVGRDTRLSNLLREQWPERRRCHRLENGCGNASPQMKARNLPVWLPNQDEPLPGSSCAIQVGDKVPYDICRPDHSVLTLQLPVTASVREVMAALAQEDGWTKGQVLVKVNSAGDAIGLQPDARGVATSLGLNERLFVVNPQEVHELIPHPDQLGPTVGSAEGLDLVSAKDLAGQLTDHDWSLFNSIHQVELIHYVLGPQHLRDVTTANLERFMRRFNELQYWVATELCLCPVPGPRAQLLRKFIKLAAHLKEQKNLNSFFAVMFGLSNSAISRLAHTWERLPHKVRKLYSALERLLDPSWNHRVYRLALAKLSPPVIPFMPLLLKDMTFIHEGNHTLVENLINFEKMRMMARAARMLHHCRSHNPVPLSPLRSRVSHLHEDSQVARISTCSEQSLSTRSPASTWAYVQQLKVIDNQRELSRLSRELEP

As for `CS(=O)(=O)Nc1ccc(C2=NN(C(=O)c3cccc(F)c3)C(c3cccs3)C2)cc1` (stereo not given), the Potency result in assay [1], in assay [2], in assay [3], in assay [4] and in assay [5] was “inactive” each time.

Turning to `Cc1cc(Cl)ccc1-n1c(CCC(=O)O)ccc1-c1cccs1`, the Potency result in assay [1], in assay [2], in assay [3], in assay [4] and in assay [5] was “inactive” each time.

Consider `COc1ccc(C)cc1NC(=O)CSc1nc(=O)n(Cc2ccco2)c2c1CCC2`, for which, in assay [1], the Potency is 84.9 µM (active). Besides, the Potency entry in assay [2], in assay [3], in assay [4] and in assay [5] was “inactive” throughout.

For `CN1OC[C@@H]2CN(S(=O)(=O)c3cc(Cl)cc(Cl)c3)[C@H](c3ccc(-c4ccc(C#N)cc4)cc3)C[C@@H]21`, the Potency entry in assay [1], in assay [2], in assay [3], in assay [4] and in assay [5] was “inactive” each time.

As to `CN1CCN(C(CNC(=O)c2ccc(Br)o2)c2ccc(F)cc2)CC1` (stereo not given), the Potency result in assay [1] and in assay [2] was “inactive” each time. In assay [3], the activation was 4.5% [at 17.1 µM, percent relative to cAMP agonist control]. The Potency in assay [4] was 1.69 µM (active). For the same compound, the activity change, negative = inhibition in assay [5] is -2.27% [at 30.8 µM].

Turning to `CC(=O)c1ccc(NC(=O)CSc2nc(Nc3ccccc3)nc(N3CCOCC3)n2)cc1`, the Potency entry in assay [1], in assay [2], in assay [3], in assay [4] and in assay [5] was “inactive” in each case.

As for `COc1ccc(S(=O)(=O)N2CCOC23CCN(S(=O)(=O)c2cccs2)CC3)cc1`, the Potency result in assay [1], in assay [2] and in assay [4] was “inactive” throughout. In assay [3], the activation was 4.26% [at 17.1 µM, percent relative to cAMP agonist control]. Besides, the activity change, negative = inhibition in assay [5] was -10.2% [at 30.8 µM].

For `CO/N=C/c1ccc(Sc2ccccc2)c([N+](=O)[O-])c1`, the Potency result in assay [1], in assay [2] and in assay [4] was “inactive” throughout. In addition, in assay [3], the activation is 6.03% [at 17.1 µM, percent relative to cAMP agonist control]. The activity change, negative = inhibition in assay [5] is -14.9% [at 30.8 µM].

Consider `CC[n+]1c(/C=C/C=C/N(C(C)=O)c2ccccc2)sc2cc(OC)ccc21`, for which the Potency result in assay [1], in assay [4] and in assay [5] was “inactive” throughout. The Potency was 100 µM (active) in assay [2] and 112 µM (active) in assay [3].

In the case of `COc1ccc(NC(=O)c2c[nH]n3c(=O)cc(C4CCN(C(=O)OC(C)(C)C)CC4)nc23)cc1Cl`, in assay [1], the Potency was 67.5 µM (active). For the same compound, the Potency entry in assay [2], in assay [3], in assay [4] and in assay [5] was “inactive” each time.

With `O=C1Nc2ccccc2Nc2ncccc21`, the Potency result in assay [1], in assay [2] and in assay [4] was “inactive” throughout. Besides, in assay [3], the activation was -4.86% [at 17.1 µM, percent relative to cAMP agonist control]. Besides, in assay [5], the activity change, negative = inhibition is 0.957% [at 30.8 µM].

Regarding `O=C(Nc1cccc(Cl)c1)N(Cc1nc2ccccc2c(=O)[nH]1)Cc1cccs1`, the Potency result in assay [1], in assay [2] and in assay [4] was “inactive” in each case. Also, in assay [3], the activation was 5.3% [at 17.1 µM, percent relative to cAMP agonist control]. Moreover, in assay [5], the activity change, negative = inhibition was 2.45% [at 30.8 µM].

Consider `O=C(/C=C/c1ccc(Cl)cc1)Nc1nccs1`, for which the Potency result in assay [1], in assay [2] and in assay [4] was “inactive” each time. For the same compound, the activation in assay [3] was 2.3% [at 17.1 µM, percent relative to cAMP agonist control]. The activity change, negative = inhibition in assay [5] is -6.03% [at 30.8 µM].

For `CN1OC[C@@H]2CN(C(=O)CCc3ccccc3)[C@H](c3cccc(-c4ccc(C#N)cc4)c3)C[C@@H]21`, the Potency result in assay [1], in assay [2], in assay [3], in assay [4] and in assay [5] was “inactive” throughout.

As to `O=C(COC(=O)c1nc(Cl)ccc1Cl)c1ccccc1Cl`, the Potency entry in assay [1], in assay [2], in assay [3], in assay [4] and in assay [5] was “inactive” each time.

Take `CCOc1ccc(C(=O)Nc2ccc3c(c2)N(C(C)=O)CCC3)cc1OCC`: the Potency entry in assay [1], in assay [2], in assay [3], in assay [4] and in assay [5] was “inactive” each time.

Regarding `COc1ccc(-c2oc3c4c2C(=O)OCCOC4CCC3)cc1` (stereo not given), the Potency result in assay [1], in assay [2], in assay [3], in assay [4] and in assay [5] was “inactive” throughout.

For `O=C(Nc1cccc(Cl)c1)C1CCCN(C2=NS(=O)(=O)c3ccccc32)C1` (stereo not given), the Potency result in assay [1], in assay [2], in assay [3], in assay [4] and in assay [5] was “inactive” throughout.

For `CCc1ccc2c(c1)C(NC(C)=O)C(=O)N2CCN1CCOCC1` (stereo not given), the Potency in assay [1] was 19 µM (active). Further, the Potency result in assay [2], in assay [3], in assay [4] and in assay [5] was “inactive” in each case.

With `COc1cc2cnc(-c3ccccc3)c(C(=O)c3ccc(F)cc3)c2cc1OC`, the Potency entry in assay [1], in assay [2] and in assay [4] was “inactive” each time. Besides, the activation in assay [3] was 4.26% [at 17.1 µM, percent relative to cAMP agonist control]. Further, in assay [5], the activity change, negative = inhibition is -6.2% [at 30.8 µM].

As for `CC[C@H]1C(c2ccc(F)cc2)=NN(c2ccccc2)[C@@H]1CO`, the Potency entry in assay [1], in assay [2] and in assay [4] was “inactive” throughout. Besides, the activation in assay [3] was 4.16% [at 17.1 µM, percent relative to cAMP agonist control]. Moreover, the activity change, negative = inhibition in assay [5] was -6.73% [at 30.8 µM].

As for `COc1ccc(OC)c(/C=C2\N=C(c3ccccc3)OC2=O)c1`, the Potency entry in assay [1], in assay [2], in assay [3], in assay [4] and in assay [5] was “inactive” each time.

Take `COc1cc(/C=C/CNC[C@H]2O[C@@H](n3cnc4c(=O)[nH]c(N)nc43)[C@H](O)[C@@H]2O)ccc1O`: the Potency result in assay [1], in assay [2], in assay [3], in assay [4] and in assay [5] was “inactive” each time.

For the compound `Cc1ccc2nc(NC(=O)CSc3nc(=O)n(CCCN(C)C)c4c3CCC4)sc2c1`, the Potency entry in assay [1], in assay [2] and in assay [4] was “inactive” throughout. The activation in assay [3] was 2.81% [at 17.1 µM, percent relative to cAMP agonist control]. The activity change, negative = inhibition in assay [5] was -5.22% [at 30.8 µM].
